The list is not random: actives were taken first. Their share in the collection is about 4.4%.
SUMO Mot1 rescue: SUMOylation pathway inhibition by Mot1-301 growth rescue; S. cerevisiae Mot1-301 growth rescue, ATP luminescence, 38.5C; percent above DMSO median, 100 means doubled; growth rescue, % at 18.8 µM; 320,000 compounds, 1% hits; AID 2716;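 active means every valid replicate shows activation above 250% relative to neutral control wells; inactive means the rest, any valid replicate at or below 250%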
tim23-1 inh: inhibits growth of tim23-1 mutant yeast; 330,000 compounds, 1.3% hits; S. cerevisiae tim23-1 growth, BacTiter-Glo luminescence, 24 h; inhibition, % at 20 µM;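 active means growth inhibition of the mutant yeast at or above 50%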;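 further: temperature-sensitive mutant grown at 25 °C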
PfHsp90 yeast 2: inhibits growth of yeast expressing Plasmodium falciparum Hsp90; S. cerevisiae expressing PfHsp90, BacTiter-Glo ATP, 48 h; yeast lacking PDR1 and PDR3 efflux regulators; inhibition, % at 9.4 µM; 310,000 compounds, 0.32% hits;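 active means every replicate shows inhibition above about 80%, whatever the replicate mean, limit read from the data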
TIM10 inh: TIM10 yeast growth inhibition; 330,000 compounds, 1.4% hits; S. cerevisiae TIM10 strain growth, BacTiter-Glo luminescence, 24 h; inhibition, % at 10 µM; AID 463195;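 active means inhibition of 40% or more at the single tested concentration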;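 further: wild-type TIM10 isogenic control strain grown at permissive 25 °C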
tim10-1 inh: inhibits growth of tim10-1 mutant yeast; S. cerevisiae tim10-1 ts strain growth, BacTiter-Glo, 24 h; inhibition, % at 20 µM; 330,000 compounds, 2.2% hits; AID 463190;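 active means inhibition of at least 40%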;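 further: mutant grown at 25 °C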
tim10-1 conf: confirmation of tim10-1 mutant yeast growth inhibitors; shares compounds with tim10-1 inh; S. cerevisiae tim10-1 ts strain growth, BacTiter-Glo, 24 h; inhibition, % at 20 µM; 7,400 compounds, 56% hits; AID 463213;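 active means inhibition of yeast growth at or above a set limit in either of two repeat tests at 20 µM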;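 further: tim10-1 mutant grown at permissive 25 °C to find synthetic lethal compounds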
TIM10 conf: TIM10 yeast growth inhibition, confirmed; shares compounds with TIM10 inh; S. cerevisiae tim10 strain growth, BacTiter-Glo luminescence, 24 h; inhibition, % at 10 µM; 4,600 compounds, 63% hits; AID 463215;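 active means inhibition of yeast growth at or above a set limit in either of two replicates at 10 µM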; further: this counterscreen used the strain with wild-type TIM10
tim23-1 confirm: confirmation of tim23-1 mutant yeast growth inhibitors | shares compounds with tim23-1 inh | S. cerevisiae tim23-1 growth, BacTiter-Glo luminescence, 24 h | inhibition, % at 20 µM | 4,400 compounds, 83% hits | AID 463218;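 active means inhibition above about 39% in either of two replicate wells at 20 µM, limit read from the data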;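 further: temperature-sensitive tim23-1 mutant grown at 25 °C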
A number is an active result.

How did S=C(Nc1ccccn1)NC1CCCCC1 do in these assays?
SUMO Mot1 rescue: inactive; tim23-1 inh: inactive; PfHsp90 yeast 2: inactive; TIM10 inh: inactive; tim10-1 inh: inactive; tim10-1 conf: inactive

Results for COc1ccc(C(=O)NCc2nnc(SCC(=O)c3ccccc3)n2C)cc1OC ?
SUMO Mot1 rescue: inactive; tim23-1 inh: inactive; TIM10 inh: inactive; tim10-1 inh: inactive

What do the screens show for `Cc1ccc(C(=O)ONc2ccc(N=O)cc2)cc1`?
SUMO Mot1 rescue: inactive; tim23-1 inh: 71; TIM10 inh: inactive; tim10-1 inh: 58; tim10-1 conf: 49; tim23-1 confirm: 63

Results for c1ccc(-c2nc3ccccc3nc2N2CCOCC2)cc1 ?
SUMO Mot1 rescue: inactive; tim23-1 inh: inactive; PfHsp90 yeast 2: inactive; TIM10 inh: inactive; tim10-1 inh: inactive

How did Cc1cc(Br)ccc1S(=O)(=O)NCc1ccccc1 do in these assays?
SUMO Mot1 rescue: inactive; tim23-1 inh: inactive; PfHsp90 yeast 2: inactive; TIM10 inh: inactive; tim10-1 inh: inactive

What do the screens show for `COc1cccc(C(=O)NCCN2CCN(c3ccccc3)CC2)c1`?
SUMO Mot1 rescue: inactive; tim23-1 inh: inactive; PfHsp90 yeast 2: inactive; TIM10 inh: inactive; tim10-1 inh: inactive

What do the screens show for `Cc1ccc(S(=O)(=O)CNC(=S)c2ccc3ccccc3c2)cc1`?
SUMO Mot1 rescue: inactive; tim23-1 inh: 52.5; PfHsp90 yeast 2: inactive; TIM10 inh: inactive; tim10-1 inh: 43.0; tim10-1 conf: inactive; tim23-1 confirm: 49.6

Results for COC(=O)c1cc(=O)n(-c2ccc(F)cc2)c(=Nc2ccc(F)cc2)s1 ?
SUMO Mot1 rescue: inactive; tim23-1 inh: 67; PfHsp90 yeast 2: 125; TIM10 inh: 54; tim10-1 inh: 56; tim10-1 conf: 57; TIM10 conf: 55; tim23-1 confirm: 44

How did Cc1sc2ncn(CC(=O)NCCCN3CC(C)CC(C)C3)c(=O)c2c1S(=O)(=O)N1CC(C)CC(C)C1 (centres undefined) do in these assays?
SUMO Mot1 rescue: inactive; tim23-1 inh: inactive; PfHsp90 yeast 2: inactive; TIM10 inh: inactive; tim10-1 inh: inactive

What do the screens show for `Cc1cc(NC(=O)OC2CCCCC2)ccc1[N+](=O)[O-]`?
SUMO Mot1 rescue: inactive; tim23-1 inh: 53; PfHsp90 yeast 2: inactive; TIM10 inh: inactive; tim10-1 inh: 49; tim10-1 conf: inactive; tim23-1 confirm: 55

Results for CCOc1cccc(/C=C(\C#N)C(=O)NC2CC2)c1 ?
SUMO Mot1 rescue: inactive; tim23-1 inh: 76.8; PfHsp90 yeast 2: inactive; TIM10 inh: 50.7; tim10-1 inh: 41.8; tim10-1 conf: 51.0; TIM10 conf: 51.0; tim23-1 confirm: 62.2

How did CCc1ccc(S(=O)(=O)N2CCN(c3ccccc3OC)CC2)cc1 do in these assays?
SUMO Mot1 rescue: inactive; tim23-1 inh: inactive; PfHsp90 yeast 2: inactive; TIM10 inh: inactive; tim10-1 inh: inactive

Results for Cc1nn2c(-c3ccc(S(=O)(=O)N4CCN(CCO)CC4)o3)nnc2c2ccccc12 ?
SUMO Mot1 rescue: inactive; tim23-1 inh: inactive; PfHsp90 yeast 2: inactive; TIM10 inh: inactive; tim10-1 inh: inactive

How did Cc1ccc(NC(=S)NC(=O)C2CC2)cc1Cl do in these assays?
SUMO Mot1 rescue: inactive; tim23-1 inh: 61; PfHsp90 yeast 2: inactive; TIM10 inh: inactive; tim10-1 inh: 49; tim10-1 conf: inactive; tim23-1 confirm: 49

Results for O=C(N1CCC(n2nc(-c3ccccc3)oc2=O)CC1)C1(c2ccccc2)CC1 ?
SUMO Mot1 rescue: inactive; tim23-1 inh: inactive; PfHsp90 yeast 2: inactive; TIM10 inh: inactive; tim10-1 inh: inactive

Results for O=C(CSc1nnc2scc(-c3ccccc3)n12)c1ccc2c(c1)OCCO2 ?
SUMO Mot1 rescue: inactive; tim23-1 inh: inactive; PfHsp90 yeast 2: inactive; TIM10 inh: inactive; tim10-1 inh: inactive

How did CCOC(=O)c1sc(-c2ccc(C(F)(F)F)cc2)nc1O do in these assays?
SUMO Mot1 rescue: inactive; tim23-1 inh: 74; PfHsp90 yeast 2: 106; TIM10 inh: inactive; tim10-1 inh: 46; tim10-1 conf: inactive; tim23-1 confirm: inactive

Results for Cc1ccc(Cl)cc1NC(=O)COC(=O)C1CCCC1 ?
SUMO Mot1 rescue: inactive; tim23-1 inh: inactive; PfHsp90 yeast 2: inactive; TIM10 inh: inactive; tim10-1 inh: inactive

Results for O=C(N/N=C/c1cccnc1)c1cc2ccccc2o1 ?
SUMO Mot1 rescue: inactive; tim23-1 inh: inactive; PfHsp90 yeast 2: inactive; TIM10 inh: inactive; tim10-1 inh: inactive

How did Cc1ccc(-c2cc3nc(C)cc(NCc4ccco4)n3n2)cc1 do in these assays?
SUMO Mot1 rescue: inactive; tim23-1 inh: 57.9; PfHsp90 yeast 2: inactive; TIM10 inh: inactive; tim10-1 inh: 41.4; tim10-1 conf: 38.5; tim23-1 confirm: 54.7

What do the screens show for `C=CCN(CC=C)c1nc2ccccc2nc1C(C#N)C(=O)OCCOC` (centres undefined)?
SUMO Mot1 rescue: inactive; tim23-1 inh: 59; PfHsp90 yeast 2: inactive; TIM10 inh: 41; tim10-1 inh: 67; tim10-1 conf: 72; TIM10 conf: 55; tim23-1 confirm: 66

How did CC(=O)c1ccc2c3c(cc(C)c2c1)CCCC3 do in these assays?
PfHsp90 yeast 2: inactive

What do the screens show for `Oc1ccc(Br)cc1/C=N/n1c(-c2ccccc2)n[nH]c1=S`?
SUMO Mot1 rescue: inactive; tim23-1 inh: 57; PfHsp90 yeast 2: inactive; TIM10 inh: inactive; tim10-1 inh: 46; tim10-1 conf: 41; tim23-1 confirm: 59

What do the screens show for `Cc1cccn2c(=O)c(C=O)c(N3CCCCCC3)nc12`?
SUMO Mot1 rescue: inactive; tim23-1 inh: 58; PfHsp90 yeast 2: inactive; TIM10 inh: inactive; tim10-1 inh: 46; tim10-1 conf: 43; tim23-1 confirm: 46

Results for Fc1ccc(CNC(=S)Nc2cccc(Cl)c2)cc1 ?
SUMO Mot1 rescue: inactive; tim23-1 inh: 50.1; PfHsp90 yeast 2: inactive; TIM10 inh: inactive; tim10-1 inh: 47.6; tim10-1 conf: 40.8; tim23-1 confirm: 51.8

What do the screens show for `O=S(=O)(Cc1ccccc1)C1CCCCC1O` (centres undefined)?
SUMO Mot1 rescue: inactive; tim23-1 inh: inactive; PfHsp90 yeast 2: inactive; TIM10 inh: inactive; tim10-1 inh: inactive

What do the screens show for `COc1ccc(NC(=O)CS(=O)c2ccc(Br)cc2)cc1` (centres undefined)?
SUMO Mot1 rescue: inactive; tim23-1 inh: inactive; PfHsp90 yeast 2: inactive; TIM10 inh: inactive; tim10-1 inh: inactive

How did O=C1C(=O)c2c(C(=O)c3ccccc3)coc2-c2ccccc21 do in these assays?
SUMO Mot1 rescue: inactive; tim23-1 inh: 71; PfHsp90 yeast 2: inactive; TIM10 inh: 74; tim10-1 inh: 93; tim10-1 conf: 91; TIM10 conf: 81; tim23-1 confirm: 65
